# Active and inactive are the calls of the source. Rule for the calls: active = hit-call score of the fitted dose curve at least 0.9, where 1 is the maximum; inactive = score below 0.9.
# What was measured:
# [1] = target: Aryl hydrocarbon receptor (Homo sapiens) (UniProt P35869); test: ATG_Ahr_CIS: Attagene CIS-FACTORIAL HepG2 Assay for human Aryl Hydrocarbon Receptor (Ahr) (AID 2282930); settings: HepG2 AhR cis-factorial reporter transcription; actives raise or lower the signal
# Method in brief: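 Following 24 h of chemical dosing, transfected HepG2 liver cells with cis-driven reporter units were lysed for RNA; reporter mRNA was quantified via RT-PCR and capillary electrophoresis, and responses fitted bidirectionally from DMSO.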
# [2] = ATG_BRE_CIS: Attagene CIS-FACTORIAL HepG2 Assay for human Bone Morphogenetic Protein (BMP) Response Element (BRE) (AID 2282933); settings: HepG2 BMP response element reporter, Attagene transcription factor profiling; actives raise or lower the signal
# Method in brief: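 A HepG2 multiplex reporter system measured inducible reporter mRNA 24 h post-dosing. Detection: RT-PCR, 6-FAM primer extension, HpaI digestion, capillary electrophoresis. Activity fitted bidirectionally relative to DMSO.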
# [3] = ATG_E_Box_CIS: Attagene CIS-FACTORIAL HepG2 Assay for human Enhancer Box (E-box) (AID 2282936); settings: HepG2 E-box cis-reporter transcription, actives raise or lower the signal
# Method in brief: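 Measured 24 h post-dosing in HepG2 cells transfected with multiple cis-regulated reporter units, signal being reporter mRNA induction detected by fluorescent RT-PCR with capillary electrophoresis; gain or loss fitted against DMSO.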
# [4] = ATG_FoxO_CIS: Attagene CIS-FACTORIAL HepG2 Assay for human Forkhead box O (FoxO) (AID 2282943); settings: HepG2 Attagene cis-reporter, FoxO element, mRNA; actives raise or lower the signal
# Method in brief: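 24 h chemical exposure, HepG2 with transient cis-MRTU transfection. RNA extraction, oligo(dT) RT, reporter-specific PCR, primer-extension labelling, HpaI digestion, CE fragment analysis; bidirectional fit, DMSO baseline.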
# [5] = target: Hypoxia-inducible factor 1-alpha (Homo sapiens) (UniProt Q16665); test: ATG_HIF1a_CIS: Attagene CIS-FACTORIAL HepG2 Assay for human Hypoxia Inducible Factor 1 (HIF1A) (AID 2282951); settings: HepG2 Attagene cis-factorial HIF1a reporter transcription; actives raise or lower the signal
# Chain of Hypoxia-inducible factor 1-alpha (Homo sapiens) (Q16665 whole entry, looked up): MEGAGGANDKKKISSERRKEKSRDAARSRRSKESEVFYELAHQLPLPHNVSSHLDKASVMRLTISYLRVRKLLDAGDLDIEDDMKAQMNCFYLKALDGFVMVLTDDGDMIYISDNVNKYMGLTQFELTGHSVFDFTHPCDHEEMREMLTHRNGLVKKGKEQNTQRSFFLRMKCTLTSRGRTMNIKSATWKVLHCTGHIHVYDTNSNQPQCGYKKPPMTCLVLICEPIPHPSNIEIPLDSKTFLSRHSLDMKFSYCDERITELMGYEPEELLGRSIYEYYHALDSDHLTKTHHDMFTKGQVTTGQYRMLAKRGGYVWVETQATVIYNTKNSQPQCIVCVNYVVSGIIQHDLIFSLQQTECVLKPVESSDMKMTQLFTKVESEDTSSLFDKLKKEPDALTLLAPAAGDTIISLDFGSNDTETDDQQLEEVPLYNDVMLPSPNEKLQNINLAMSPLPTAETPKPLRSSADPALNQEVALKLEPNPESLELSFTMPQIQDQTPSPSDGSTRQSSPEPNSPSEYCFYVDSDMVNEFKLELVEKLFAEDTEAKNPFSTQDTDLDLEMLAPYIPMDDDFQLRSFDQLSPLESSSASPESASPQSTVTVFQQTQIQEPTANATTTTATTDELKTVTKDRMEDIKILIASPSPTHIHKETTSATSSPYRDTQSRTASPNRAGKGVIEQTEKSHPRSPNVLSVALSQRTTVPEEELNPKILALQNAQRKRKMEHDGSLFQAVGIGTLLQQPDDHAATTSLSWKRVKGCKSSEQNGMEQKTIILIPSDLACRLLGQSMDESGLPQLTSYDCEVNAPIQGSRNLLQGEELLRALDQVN
# Method in brief: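 HepG2 cells transiently transfected with multiple cis-regulated reporter transcription units measure endogenous transcription factor activity. After 24 h exposure, reporter mRNA is quantified by RT-PCR with 6-FAM labelling, HpaI digestion and capillary electrophoresis. Bidirectional fitting against DMSO.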
# [6] = target: Heat shock factor protein 1 (Homo sapiens) (UniProt Q00613); test: ATG_HSE_CIS: Attagene CIS-FACTORIAL HepG2 Assay for human Heat Shock Transcription Factor 1 (HSE) (AID 2282953); settings: HepG2 HSE cis-reporter, Attagene RNA transcription; actives raise or lower the signal
# Chain of Heat shock factor protein 1 (Homo sapiens) (Q00613 whole entry, looked up): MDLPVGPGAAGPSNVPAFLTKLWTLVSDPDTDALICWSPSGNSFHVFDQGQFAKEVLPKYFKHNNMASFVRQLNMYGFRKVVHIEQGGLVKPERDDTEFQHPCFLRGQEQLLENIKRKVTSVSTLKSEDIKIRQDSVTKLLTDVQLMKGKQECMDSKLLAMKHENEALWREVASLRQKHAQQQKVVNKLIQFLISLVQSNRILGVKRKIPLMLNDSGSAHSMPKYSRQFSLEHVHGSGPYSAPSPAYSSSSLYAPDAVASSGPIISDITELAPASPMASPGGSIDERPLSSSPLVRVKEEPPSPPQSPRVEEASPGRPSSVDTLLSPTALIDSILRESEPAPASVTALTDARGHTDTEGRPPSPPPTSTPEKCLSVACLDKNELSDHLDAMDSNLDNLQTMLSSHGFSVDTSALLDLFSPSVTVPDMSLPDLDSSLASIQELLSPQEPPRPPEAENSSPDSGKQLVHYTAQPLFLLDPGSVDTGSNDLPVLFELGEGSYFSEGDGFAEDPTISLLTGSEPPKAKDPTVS
# Method in brief: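 Liver-derived HepG2 cells carry transiently introduced multiple reporter units governed by cis promoters. Reporter RNA measured 24 h post-dose through reverse transcription, PCR amplification, fluorescent labelling and capillary electrophoresis, normalised to DMSO.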
# [7] = ATG_RORE_CIS: Attagene CIS-FACTORIAL HepG2 Assay for human RAR-related Orphan Receptor Element (RORE) (AID 2282959); settings: HepG2 Attagene cis-factorial RORE reporter, mRNA; actives raise or lower the signal
# Method in brief: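 HepG2 cells carrying transiently transfected cis-regulated reporter units; RORE-driven reporter mRNA quantified 24 h post-dosing by RT-PCR, 6-FAM primer extension, HpaI digestion and capillary electrophoresis. Bidirectional fit versus DMSO.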
# [8] = ATG_Sox_CIS: Attagene CIS-FACTORIAL HepG2 Assay for human SRY-box transcription factor (SOX) (AID 2282960); settings: HepG2 Attagene cis-factorial SOX reporter, mRNA; actives raise or lower the signal
# Method in brief: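 HepG2 cells transiently transfected with multiple cis-regulated reporter units, then dosed for 24 h. Reporter mRNA quantified by RT-PCR, fluorescent labelling, HpaI digestion and capillary electrophoresis; bidirectional fit versus DMSO.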
# [9] = ATG_SREBP_CIS: Attagene CIS-FACTORIAL HepG2 Assay for human Sterol Regulatory Element Binding (SREBP) (AID 2282962); settings: HepG2 Attagene cis-factorial SREBP reporter, mRNA; actives raise or lower the signal
# Method in brief: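 Readout: fluorescent reporter-transcript peaks resolved by capillary electrophoresis after RT-PCR. Cells were human HepG2 carrying transfected cis-promoter reporter constructs, dosed for 24 h. Gain or loss of signal was fitted against DMSO controls.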
# [10] = target: Signal transducer and activator of transcription 3 (Homo sapiens) (UniProt P40763); test: ATG_STAT3_CIS: Attagene CIS-FACTORIAL HepG2 Assay for human Signal Transducer and Activator of Transcription 3 (STAT3) (AID 2282963); settings: HepG2, Attagene cis-factorial STAT3 reporter transcription; actives raise or lower the signal
# Method in brief: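 Uses human liver HepG2 transiently carrying cis-regulated reporter transcription units. Following 24 h dosing, reporter mRNA induction was detected by RT-PCR and capillary electrophoresis, analysed bidirectionally versus DMSO.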
# [11] = ATG_TA_CIS: Attagene CIS-FACTORIAL HepG2 Assay for human TA Basal Promoter (AID 2282964); settings: HepG2 Attagene CIS-factorial TA basal promoter reporter; actives raise or lower the signal
# Method in brief: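 Background internal-marker endpoint from a 52-component HepG2 cis-reporter panel. Cells treated 24 h; reporter transcripts quantified via RT-PCR and CE fluorescence against DMSO baseline.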
# [12] = ATG_TCF_b_cat_CIS: Attagene CIS-FACTORIAL HepG2 Assay for human T-Cell-Factor with beta-catenin (TCF/b-cat) (AID 2282965); settings: HepG2 TCF/beta-catenin cis-reporter transcription, actives raise or lower the signal
# Method in brief: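 In this cis-format system, transfected HepG2 cells report endogenous transcription factor activity. Readout after 24 h exposure is reporter transcript abundance from RT-PCR and capillary electrophoresis, analysed for gain or loss of signal versus DMSO.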
# [13] = ATG_TGFb_CIS: Attagene CIS-FACTORIAL HepG2 Assay for human Transforming Growth Factor (TGF) (AID 2282967); settings: HepG2 Attagene CIS TGFb reporter, mRNA transcription; actives raise or lower the signal
# Method in brief: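 Liver HepG2 line, cis-factorial reporter panel, 24 h dosing. Quantitation: RT-PCR products labeled with 6-FAM, cut with HpaI, resolved by capillary electrophoresis; DMSO-referenced bidirectional analysis.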
# [14] = target: X-box-binding protein 1 (Homo sapiens) (UniProt P17861); test: ATG_Xbp1_CIS: Attagene CIS-FACTORIAL HepG2 Assay for human X-box Binding Protein 1 (XBP1) (AID 2282972); settings: HepG2 XBP1 cis-element reporter, Attagene multiplex; actives raise or lower the signal
# Chain of X-box-binding protein 1 (Homo sapiens) (P17861 whole entry, looked up, the tested form may be a part): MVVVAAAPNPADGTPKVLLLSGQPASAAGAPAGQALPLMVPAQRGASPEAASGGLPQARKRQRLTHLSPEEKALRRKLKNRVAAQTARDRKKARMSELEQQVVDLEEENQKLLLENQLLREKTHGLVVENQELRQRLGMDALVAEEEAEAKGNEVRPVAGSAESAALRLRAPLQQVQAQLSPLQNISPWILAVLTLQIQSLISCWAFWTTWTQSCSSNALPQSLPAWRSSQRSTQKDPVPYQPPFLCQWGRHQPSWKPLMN
# Method in brief: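 Read-out: fluorescent reporter mRNA fragments resolved by capillary electrophoresis after RT-PCR. Human HepG2 liver cells carried transfected cis-promoter reporter units and were exposed to chemicals for 24 hours. Gain or loss of signal fitted relative to DMSO baseline.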
# [15] = target: Transcriptional activator Myb (Homo sapiens) (UniProt P10242); test: ATG_Myb_CIS: Attagene CIS-FACTORIAL HepG2 Assay for human Myeloblastosis (Myb) Proto-Oncogene Transcription Factor (AID 2282986); settings: HepG2 Attagene CIS-FACTORIAL Myb reporter transcription; actives raise or lower the signal
# Chain of Transcriptional activator Myb (Homo sapiens) (P10242 whole entry, looked up): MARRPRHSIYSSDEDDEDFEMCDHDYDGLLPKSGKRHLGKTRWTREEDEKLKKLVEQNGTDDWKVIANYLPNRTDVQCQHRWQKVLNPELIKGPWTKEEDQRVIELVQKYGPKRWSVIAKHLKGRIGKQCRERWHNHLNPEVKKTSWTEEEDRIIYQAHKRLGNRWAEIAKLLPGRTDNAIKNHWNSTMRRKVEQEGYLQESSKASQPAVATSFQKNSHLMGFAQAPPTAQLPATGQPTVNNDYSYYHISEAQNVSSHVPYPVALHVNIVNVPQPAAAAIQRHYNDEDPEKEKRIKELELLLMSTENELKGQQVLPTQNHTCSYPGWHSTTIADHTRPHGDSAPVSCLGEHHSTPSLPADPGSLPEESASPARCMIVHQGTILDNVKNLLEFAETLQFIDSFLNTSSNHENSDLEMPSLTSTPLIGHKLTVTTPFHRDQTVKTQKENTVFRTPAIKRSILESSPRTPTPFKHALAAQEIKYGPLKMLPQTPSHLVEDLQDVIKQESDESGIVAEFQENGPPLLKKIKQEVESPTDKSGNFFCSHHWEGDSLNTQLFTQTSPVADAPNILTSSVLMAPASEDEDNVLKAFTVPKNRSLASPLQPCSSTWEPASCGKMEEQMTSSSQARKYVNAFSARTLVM
# Method in brief: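 Transiently transfected HepG2 cells carrying a multiplexed cis-promoter reporter set report endogenous Myb activity after 24 h compound exposure. Reporter mRNA is read by RT-PCR with capillary electrophoresis of fluorescent products, fitted bidirectionally against DMSO.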
# [16] = target: Nuclear respiratory factor 1 (Homo sapiens) (UniProt Q16656); test: ATG_NRF1_CIS: Attagene CIS-FACTORIAL HepG2 Assay for human Nuclear Respiratory Factor 1 (NRF1) Orphan Gene (AID 2282987); settings: HepG2 NRF1 cis-element reporter, Attagene multiplex; actives raise or lower the signal
# Chain of Nuclear respiratory factor 1 (Homo sapiens) (Q16656 whole entry, looked up): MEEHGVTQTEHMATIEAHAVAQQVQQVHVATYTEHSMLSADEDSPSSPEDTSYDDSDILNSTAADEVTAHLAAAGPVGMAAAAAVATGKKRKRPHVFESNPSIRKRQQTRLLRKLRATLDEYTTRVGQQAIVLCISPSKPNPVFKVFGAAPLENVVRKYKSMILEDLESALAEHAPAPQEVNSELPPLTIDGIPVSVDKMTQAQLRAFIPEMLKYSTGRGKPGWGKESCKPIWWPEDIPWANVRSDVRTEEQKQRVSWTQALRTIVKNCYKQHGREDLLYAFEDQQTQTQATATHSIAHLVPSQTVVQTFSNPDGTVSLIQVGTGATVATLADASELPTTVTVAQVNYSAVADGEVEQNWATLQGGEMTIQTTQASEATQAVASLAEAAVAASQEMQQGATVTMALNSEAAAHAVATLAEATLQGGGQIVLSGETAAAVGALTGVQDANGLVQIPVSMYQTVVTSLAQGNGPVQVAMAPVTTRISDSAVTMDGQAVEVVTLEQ
# Method in brief: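 HepG2 cells transiently transfected with multiple cis-regulated reporter units, exposed 24 h. Reporter mRNAs measured by RT-PCR, fluorescent labelling, HpaI digestion and capillary electrophoresis; bidirectional fitting against DMSO.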
# [17] = target: Myc proto-oncogene protein (Homo sapiens) (UniProt P01106); test: ATG_Myc_CIS: Attagene CIS-FACTORIAL HepG2 Assay for human Myelocytomatosis (Myc) Proto-Oncogene Transcription Factor (AID 2282990); settings: HepG2, Attagene cis-reporter transcription factor activity; actives raise or lower the signal
# Chain of Myc proto-oncogene protein (Homo sapiens) (P01106 whole entry, looked up): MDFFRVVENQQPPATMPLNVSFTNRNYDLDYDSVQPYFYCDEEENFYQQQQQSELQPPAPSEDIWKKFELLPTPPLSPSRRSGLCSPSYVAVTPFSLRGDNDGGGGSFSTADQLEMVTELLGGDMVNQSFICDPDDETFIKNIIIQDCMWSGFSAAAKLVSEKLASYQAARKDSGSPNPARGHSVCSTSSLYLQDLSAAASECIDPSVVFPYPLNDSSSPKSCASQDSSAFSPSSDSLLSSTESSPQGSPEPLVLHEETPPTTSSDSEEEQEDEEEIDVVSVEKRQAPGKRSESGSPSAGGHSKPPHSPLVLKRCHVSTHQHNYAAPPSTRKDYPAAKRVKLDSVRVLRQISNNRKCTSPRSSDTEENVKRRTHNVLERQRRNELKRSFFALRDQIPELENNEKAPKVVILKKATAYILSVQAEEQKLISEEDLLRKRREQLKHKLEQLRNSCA
# Method in brief: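 DMSO-normalised, bidirectionally fitted reporter mRNA signal. HepG2 cells transfected with cis reporter constructs, treated 24 h; transcripts detected by RT-PCR, 6-FAM primer extension and CE.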
# [18] = ATG_NRF2_ARE_CIS: Attagene CIS-FACTORIAL HepG2 Assay for human Nuclear Factor Erythroid 2 Related Factor 2 (NFR2) response to Antioxidant Response Elements (ARE) (AID 2282992); settings: HepG2 Attagene ARE/NRF2 reporter, transcription factor activity; actives raise or lower the signal;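 for AC50: reporter mRNA level measured by RT-PCR and capillary electrophoresis fluorescence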
# Method in brief: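 Readout: reporter mRNA quantified by RT-PCR plus FAM-labelled primer extension, HpaI digestion and capillary electrophoresis, 24 h after dosing transfected HepG2 cells. Gain or loss of signal is fitted bidirectionally against DMSO baseline.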
# [19] = ATG_Oct_MLP_CIS: Attagene CIS-FACTORIAL HepG2 Assay for human Octamer-Binding Transcription Factor (Oct) (AID 2282993); settings: HepG2 Attagene cis-factorial Oct reporter, mRNA; actives raise or lower the signal
# Method in brief: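 Using HepG2 cells bearing transfected cis-reporter constructs, mRNA induction was read after 24 h by fluorescent RT-PCR and capillary electrophoresis, with DMSO defining baseline for gain- or loss-of-signal fits.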
# [20] = target: Cellular tumor antigen p53 (Homo sapiens) (UniProt P04637); test: ATG_p53_CIS: Attagene CIS-FACTORIAL HepG2 Assay for human p53 Transcription Factor (AID 2282994); settings: HepG2 p53 cis-element reporter, Attagene mRNA; actives raise or lower the signal
# Chain of Cellular tumor antigen p53 (Homo sapiens) (P04637 whole entry, looked up): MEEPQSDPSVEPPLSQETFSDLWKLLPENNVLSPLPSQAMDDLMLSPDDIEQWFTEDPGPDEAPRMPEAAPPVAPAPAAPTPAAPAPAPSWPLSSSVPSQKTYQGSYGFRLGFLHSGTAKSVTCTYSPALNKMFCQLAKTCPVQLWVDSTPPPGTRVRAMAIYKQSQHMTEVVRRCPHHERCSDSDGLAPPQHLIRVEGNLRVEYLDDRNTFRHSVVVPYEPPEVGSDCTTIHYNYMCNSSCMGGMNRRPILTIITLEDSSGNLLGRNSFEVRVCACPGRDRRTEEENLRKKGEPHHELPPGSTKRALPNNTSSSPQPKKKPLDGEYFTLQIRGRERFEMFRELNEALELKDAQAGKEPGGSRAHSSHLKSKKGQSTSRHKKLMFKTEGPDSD
# Method in brief: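 Read-out: reporter mRNA by RT-PCR plus capillary electrophoresis with fluorescence detection. Human HepG2 liver cells carried transfected multi-reporter cis-element constructs, dosed 24 h. Gain or loss of signal fitted bidirectionally against DMSO control.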
# Chain of Aryl hydrocarbon receptor (Homo sapiens) (P35869 whole entry, looked up): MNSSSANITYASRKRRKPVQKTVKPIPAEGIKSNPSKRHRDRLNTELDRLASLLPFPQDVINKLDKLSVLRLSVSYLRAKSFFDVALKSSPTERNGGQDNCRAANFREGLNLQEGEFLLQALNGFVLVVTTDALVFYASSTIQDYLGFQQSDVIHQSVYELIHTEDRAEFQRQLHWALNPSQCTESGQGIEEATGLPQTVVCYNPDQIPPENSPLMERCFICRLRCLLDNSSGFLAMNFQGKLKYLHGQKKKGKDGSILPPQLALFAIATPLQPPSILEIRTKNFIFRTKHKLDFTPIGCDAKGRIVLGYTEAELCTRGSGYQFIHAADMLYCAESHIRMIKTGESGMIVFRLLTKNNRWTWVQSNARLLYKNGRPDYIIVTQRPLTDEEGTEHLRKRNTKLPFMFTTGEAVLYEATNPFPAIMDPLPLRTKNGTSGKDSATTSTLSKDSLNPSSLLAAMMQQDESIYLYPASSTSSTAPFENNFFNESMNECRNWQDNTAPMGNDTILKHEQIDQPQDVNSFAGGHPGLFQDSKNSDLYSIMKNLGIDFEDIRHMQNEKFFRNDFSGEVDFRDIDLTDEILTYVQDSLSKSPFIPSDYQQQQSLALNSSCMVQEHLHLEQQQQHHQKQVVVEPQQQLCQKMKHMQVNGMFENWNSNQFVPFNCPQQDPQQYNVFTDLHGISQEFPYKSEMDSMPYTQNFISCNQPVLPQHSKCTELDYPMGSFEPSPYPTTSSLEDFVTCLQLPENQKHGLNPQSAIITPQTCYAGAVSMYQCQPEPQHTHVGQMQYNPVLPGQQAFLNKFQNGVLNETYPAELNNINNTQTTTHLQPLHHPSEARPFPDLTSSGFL
smiles,measurement,setting,value
CC1(C)[C@H](C(=O)O[C@H](C#N)c2cccc(Oc3ccccc3)c2)[C@@H]1C=C(Br)Br,outcome,[1],inactive
same,outcome,[2],inactive
same,outcome,[3],inactive
same,outcome,[4],inactive
same,outcome,[5],inactive
same,outcome,[6],inactive
same,outcome,[7],inactive
same,outcome,[8],inactive
same,outcome,[9],inactive
same,outcome,[10],inactive
same,outcome,[11],inactive
same,outcome,[12],inactive
same,AC50,[13],56.7 µM (active)
same,outcome,[14],inactive
same,outcome,[15],inactive
same,outcome,[16],inactive
same,outcome,[17],inactive
same,outcome,[18],inactive
same,outcome,[19],inactive
same,outcome,[20],inactive
Nc1ccccc1,outcome,[2],inactive
same,outcome,[3],inactive
same,outcome,[4],inactive
same,outcome,[5],inactive
same,outcome,[6],inactive
same,outcome,[7],inactive
same,outcome,[8],inactive
same,outcome,[9],inactive
same,outcome,[10],inactive
same,outcome,[11],inactive
same,outcome,[12],inactive
same,outcome,[13],inactive
same,outcome,[14],inactive
same,outcome,[15],inactive
same,outcome,[17],inactive
same,outcome,[18],inactive
same,outcome,[19],inactive
same,outcome,[20],inactive
O=C(NCNC(=O)NC1C(=O)NC(=O)N1CO)NC1C(=O)NC(=O)N1CO (stereo unspecified),outcome,[1],inactive
same,outcome,[2],inactive
same,outcome,[3],inactive
same,outcome,[4],inactive
same,outcome,[6],inactive
same,outcome,[7],inactive
same,outcome,[8],inactive
same,outcome,[9],inactive
same,outcome,[10],inactive
same,outcome,[11],inactive
same,outcome,[12],inactive
same,AC50,[13],100 µM (active)
same,outcome,[15],inactive
same,outcome,[17],inactive
same,outcome,[18],inactive
same,AC50,[19],157 µM (active)
same,outcome,[20],inactive
CC(=O)c1cc2c(cc1C)C(C)(C)C(C)CC2(C)C (stereo unspecified),AC50,[2],26.5 µM (active)
same,outcome,[3],inactive
same,outcome,[4],inactive
same,AC50,[5],2.78 µM (active)
same,AC50,[6],116 µM (active)
same,AC50,[7],166 µM (active)
same,AC50,[9],46.1 µM (active)
same,outcome,[10],inactive
same,outcome,[11],inactive
same,AC50,[12],168 µM (active)
same,outcome,[13],inactive
same,AC50,[15],55.9 µM (active)
same,outcome,[16],inactive
same,AC50,[17],60.9 µM (active)
same,AC50,[18],26.7 µM (active)
same,AC50,[19],64.3 µM (active)
same,outcome,[20],inactive
C=Cc1cccc(CCl)c1,outcome,[1],inactive
same,outcome,[2],inactive
same,outcome,[3],inactive
same,outcome,[5],inactive
same,outcome,[6],inactive
same,outcome,[7],inactive
same,outcome,[8],inactive
same,outcome,[9],inactive
same,outcome,[10],inactive
same,outcome,[11],inactive
same,outcome,[12],inactive
same,outcome,[13],inactive
same,AC50,[14],38.5 µM (active)
same,outcome,[15],inactive
same,outcome,[16],inactive
same,outcome,[17],inactive
same,AC50,[18],22.4 µM (active)
same,AC50,[19],46.2 µM (active)
same,outcome,[20],inactive

# From PubChem BioAssay (EPA / NIEHS)
